Structures are written as SMILES.

Chain of NADPH oxidase 5 (Homo sapiens) (Q96PH1 whole entry, looked up): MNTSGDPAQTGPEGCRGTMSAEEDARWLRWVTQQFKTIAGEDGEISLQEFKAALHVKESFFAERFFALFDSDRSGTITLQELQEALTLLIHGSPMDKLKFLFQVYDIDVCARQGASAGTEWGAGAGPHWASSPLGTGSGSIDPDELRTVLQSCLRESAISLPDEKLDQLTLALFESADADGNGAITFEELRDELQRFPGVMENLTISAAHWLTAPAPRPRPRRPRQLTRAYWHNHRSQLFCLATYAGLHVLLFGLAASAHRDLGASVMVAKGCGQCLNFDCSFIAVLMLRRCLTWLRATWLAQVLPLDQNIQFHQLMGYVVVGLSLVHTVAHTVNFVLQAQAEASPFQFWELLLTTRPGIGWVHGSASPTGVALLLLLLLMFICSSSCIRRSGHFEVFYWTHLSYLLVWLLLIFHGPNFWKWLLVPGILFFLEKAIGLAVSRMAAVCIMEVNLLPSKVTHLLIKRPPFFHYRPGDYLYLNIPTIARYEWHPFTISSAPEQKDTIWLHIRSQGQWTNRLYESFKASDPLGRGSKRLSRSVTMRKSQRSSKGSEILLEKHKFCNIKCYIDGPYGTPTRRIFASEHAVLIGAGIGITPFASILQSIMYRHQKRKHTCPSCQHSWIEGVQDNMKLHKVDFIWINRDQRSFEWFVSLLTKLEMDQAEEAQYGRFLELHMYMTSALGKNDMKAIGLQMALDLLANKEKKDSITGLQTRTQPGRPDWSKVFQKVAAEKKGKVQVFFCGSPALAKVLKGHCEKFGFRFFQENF

This assay has as its target NADPH oxidase 5 (Homo sapiens) (UniProt Q96PH1). Put plainly: compounds shifting NOX5 Amplex Red fluorescence – cell-based, HEK293-NOX5, NOX inhibitor project, primary screen (AID 1161). The conditions noted are these: HEK293-NOX5, ionomycin, 45 min, higher = more signal.
Take `CO[C@H]1COC(=O)[C@H](CCSC)NC(=O)CC=C[C@@H](C)[C@H](OC)COC(=O)[C@@H](OCc2ccccc2)C=C[C@@H]1C`: the z-score is -0.911. For `COC(=O)[C@H](C)NC(=O)CCC1CC(OC(=O)NCCc2ccc(F)cc2)CC2(CCCC(COC(=O)NCCc3ccccc3OC)O2)O1` (stereo not given in full), the z-score is -0.543. Turning to `CC(C)CN1CCc2nc(-c3ccccc3)c3c(c2C1)CO[C@@H](C)C3`, the z-score was found to be 0.551.

On to `CC(C)[C@@H](OCc1ccccc1)[C@H](C)CON=C1[C@H]2CCn3c(=O)n(-c4ccccc4)c(=O)n3[C@H]2[C@H](O)[C@@H]2O[C@H]12`, for which the z-score was -0.851. Take `CON=C(C)CCN1CCc2nc(-c3ccccc3)c(-c3ccccc3)cc2C1`: the z-score was -6.68. With `COc1ccc(OC[C@H]2CN3[C@@H](CC[C@@H](C)[C@@H]3c3ccc(Br)cc3)C(=O)O2)cc1`, the z-score is -0.392.

For the compound `O=C(NN=C1C[C@@H](O)[C@@H](O)[C@@H]2[C@@H]3C(=O)N(c4ccc(F)cc4F)C(=O)[C@@H]3CC[C@H]12)OCc1ccccc1`, the z-score turned out to be 0.866.

Turning to `COC(=O)[C@H](C)NC(=O)CCC1CC(OC(=O)NCc2cccc3ccccc23)CC2(CCCC(COC(=O)NCc3ccccc3)O2)O1` (stereo not given in full), the z-score came to 1.06. `O=C1C2=CC[C@H]3C(=O)N(C4CCCCC4)C(=O)[C@H]3[C@H]2[C@H](O)[C@@H]2O[C@H]12`: the z-score was determined as 0.952. Then `C#CCCCON=C1C[C@@H](O)[C@@H](O)[C@@H]2[C@@H]3C(=O)N(C[C@@H]4CCCO4)C(=O)[C@@H]3CC[C@H]12`, with -1.

Regarding `O=C1[C@H]2CCn3c(=O)n(-c4ccccc4)c(=O)n3[C@H]2[C@H](O)[C@@H]2O[C@H]12`, the z-score was 0.423.

As for `CC(=O)OC[C@H]1O[C@H](CC=NOCC[C@@H]2C=C[C@H](OC(C)=O)[C@@H](COC(C)=O)O2)C=C[C@@H]1OC(C)=O`, the z-score was -0.705. As for `CCCNC(=O)OC[C@H]1O[C@H](CCON=C[C@@H](C)[C@H](OCc2ccccc2)C(C)C)C=C[C@@H]1Oc1ccc(OC)cc1`, the z-score was -0.574. On to `CC(CCC(=O)OC[C@H]1O[C@H](C#Cc2ccccc2)C=C[C@@H]1Oc1ccc(C)cc1)=NOC(C)CN1CCCCc2nc(C)c(C)cc21` (stereo not given in full), for which the z-score was -0.461. Consider `CCN1C(=O)[C@H]2[C@H]3[C@H](O)[C@H](O)CC(=NNC(=O)OCc4ccccc4)[C@H]3CC[C@H]2C1=O`, for which the z-score came out at 0.0659. Consider `CO[C@@H](C(C)C)[C@@H](C)C1OC(=O)CC1O` (stereo not given in full), for which the z-score amounted to 0.368. In the case of `CC(C)=NOC(C)CN1CCCc2nc(C)c(C)cc21` (stereo not given), the z-score is -0.281.

Consider `CO[C@@H]1[C@H](O)CO[C@H]1C=Cc1ccccc1`, for which the z-score worked out at 1.23. Then `COc1ccc(O[C@H]2C=C[C@@H](C#Cc3ccccc3)O[C@@H]2CO)cc1`, with -0.196. In the case of `CC(CCC(=O)OC[C@H]1O[C@H](C#Cc2ccccc2)C=C[C@@H]1Oc1ccc(C)cc1)=NOC[C@@H](C)[C@H](OCc1ccccc1)C(C)C` it was 0.919; in that of `CC(CCN1CCc2nc(-c3ccccc3)c(-c3ccccc3)cc2C1)=NOC(C)CN1CCCc2nc(C)c(C)cc21` (stereo not given), -3.15. For the compound `CCOC(=O)[C@H](CC(C)C)NC(=O)CCC1CC(OC(=O)NCc2ccc3c(c2)OCO3)CC2(CCCC(COC(=O)NCCc3ccc(Cl)cc3)O2)O1` (stereo not given in full), the z-score is 0.301. For `CC(=O)OC[C@H]1O[C@@H](ON=C(C)CCC(=O)OC[C@H]2O[C@H](C#Cc3ccccc3)C=C[C@@H]2Oc2ccc(C)cc2)[C@H](OC(C)=O)[C@@H](OC(C)=O)[C@@H]1OC(C)=O`, the z-score was determined as 1.38. Take `CC(C)CON=C1C[C@@H](O)[C@@H](O)[C@@H]2[C@@H]3C(=O)N(c4ccc(F)cc4F)C(=O)[C@@H]3CC[C@@H]12`: the z-score is -3.22.

On to `CCOC(=O)CCN1C(=O)[C@H]2[C@H]3[C@H](O)[C@H](O)CC(=NO[C@@H]4O[C@H](CO)[C@@H](O)[C@H](O)[C@H]4O)[C@H]3CC[C@H]2C1=O`, for which the z-score was -0.9. With `CCOC(=O)[C@H](Cc1ccccc1)NC(=O)CCC1CC(OC(=O)NCc2cccc3ccccc23)CC2(CCCC(COC(=O)NCCc3ccc(Cl)cc3)O2)O1` (stereo not given in full), the z-score was found to be 0.986.

For `CCN1C(=O)[C@H]2[C@H]3[C@H](O)[C@H](O)CC(=NOC[C@@H](O)COCc4ccco4)[C@H]3CC[C@H]2C1=O`, the z-score worked out at 0.262.

As for `C#CCCCON=C1C[C@@H](O)[C@@H](O)[C@@H]2[C@@H]3C(=O)N(C4CCCCC4)C(=O)[C@@H]3CC[C@@H]12`, the z-score was -0.0773. Turning to `COC(=O)[C@H](CCSC)NC(=O)CC=C[C@@H](C)CO`, the z-score was 0.613. For `CCc1cc2c(nc1CC)CCN(CCC(C)=NO[C@@H]1O[C@H](COC(C)=O)[C@@H](OC(C)=O)[C@H](OC(C)=O)[C@H]1OC(C)=O)C2`, the z-score was 1.03.

The values above are taken from PubChem BioAssay.
